PREPL inhibitor – inhibitors of human prolyl oligopeptidase-like enzyme PREPL | inhibition, % at 5.96 µM | recombinant PREPL, fluorescence polarization activity-based probe | actives 0.68% (n = 320,000) | Q4J6C6; in the data active = inhibition above about 43%
GRK2 inh – inhibitors of human GRK2 displacing RNA aptamer. bead flow cytometry, FAM-aptamer displacement from GRK2. inhibition of aptamer binding, % at 10 µM. actives 0.59% (n = 330,000). AID 488847;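 active = inhibition of aptamer binding above 40%, roughly 3 SD of noise, on plates passing a quality check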;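 also: median bead fluorescence of bound FAM aptamer so fluorescent compounds give negative values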
Target sequence (P25098 whole entry, looked up): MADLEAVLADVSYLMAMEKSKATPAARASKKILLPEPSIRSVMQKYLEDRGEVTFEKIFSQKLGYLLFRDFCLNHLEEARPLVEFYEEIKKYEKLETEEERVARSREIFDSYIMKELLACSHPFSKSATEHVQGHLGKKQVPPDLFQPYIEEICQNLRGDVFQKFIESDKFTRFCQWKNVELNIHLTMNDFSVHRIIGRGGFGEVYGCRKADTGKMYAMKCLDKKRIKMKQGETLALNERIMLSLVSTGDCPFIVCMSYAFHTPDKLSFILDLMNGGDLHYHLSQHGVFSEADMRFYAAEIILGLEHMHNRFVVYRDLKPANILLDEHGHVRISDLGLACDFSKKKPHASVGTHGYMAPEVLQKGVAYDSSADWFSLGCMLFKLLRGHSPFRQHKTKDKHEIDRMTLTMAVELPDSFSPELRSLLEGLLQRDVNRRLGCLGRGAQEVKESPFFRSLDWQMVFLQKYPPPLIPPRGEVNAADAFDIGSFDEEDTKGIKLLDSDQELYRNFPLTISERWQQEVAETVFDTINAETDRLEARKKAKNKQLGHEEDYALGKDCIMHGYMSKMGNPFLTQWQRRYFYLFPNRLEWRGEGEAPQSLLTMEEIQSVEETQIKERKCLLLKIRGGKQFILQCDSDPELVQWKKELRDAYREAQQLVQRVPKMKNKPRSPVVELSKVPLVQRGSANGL
DSG3 Ab inh – inhibitors of pemphigus antibody binding to human desmoglein-3. P32926. DSG3-coupled beads, scFv-anti-DSG3-GFP binding, flow cytometry; stronger effect = lower value. binding (percent of control), % at 10 µM. actives 0.48% (n = 310,000). AID 588358;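 active = binding more than 3 SD below its plate's average and above zero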;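 also: hits lower antibody fragment binding to DSG3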
GASC-1 inh – inhibitors of human GASC-1 (JMJD2C) demethylase. GST-JMJD2C(1-420) H3K9me3 demethylation, DELFIA europium. inhibition, % at 2.35 µM. Q9H3R0. actives 0.069% (n = 330,000). AID 2099;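 active = more than half of a compound's replicate wells show inhibition beyond 50%, single wells judged on their own value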;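 also: signal counts dimethyl H3K9 product captured on neutravidin plate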
VLA-4 inh – inhibition in a human VLA-4 binding assay | actives 0.2% (n = 330,000) | AID 2557 | P13612 | VLA-4 expressing cells, ligand binding flow cytometry | inhibition, % (about 7 µM as worked out from the volumes in the protocol); in the data active = inhibition above about 50%
VLA-4 allo CP – human VLA-4 allosteric modulation in cherry picked compounds; U937 cells, HUTS-21 LIBS mAb binding, flow cytometry; LDV ligand present at threefold Kd; inhibition, % at 6.7 µM; actives 2% (n = 1,300); AID 2813; shares compounds with VLA-4 inh; in the data active = inhibition above about 40%
Of the large screens only hits and unclear results are named; the others gave an inactive call (follow-up assays come after a bar, where shown). A selection: hits, their analogues and other compounds. The true share with any hit is near 1.6%.

CCOC(=O)Cn1c(=O)cc(C)c2cccc(C)c21	none
COc1ccc(C(=O)c2c3ccccc3[n+]([O-])n2CCC(N)=O)cc1	VLA-4 inh 55 (no result: DSG3 Ab inh) | VLA-4 allo CP inactive
COc1ccc(-c2csc3ncnc(N4CCN(S(=O)(=O)c5cccs5)CC4)c23)cc1	none
CCCCC[C@@H]1C=C(C(=O)O)[C@H](c2cccc(C)c2)N1S(=O)(=O)c1ccc(C)cc1	none | VLA-4 allo CP inactive
CCOc1ccc(NC(=O)c2ccco2)cc1	none
C=CCOc1cccc(C2C(C(=O)c3ccc(C)o3)=C(O)C(=O)N2c2nccs2)c1 (stereo not drawn)	none
Cc1c(NC(=O)CN2C(=O)C3C4C=CC(C4)C3C2=O)c(=O)n(-c2ccccc2)n1C (stereo not drawn)	none
COC(=O)C1=NNC2(c3ccc(Cl)cc3)C(=O)N(c3ccc(Cl)cc3)C(=O)C12 (stereo not drawn)	none
Cc1ccc(C)c(S(=O)(=O)Nc2ccc(C(N)=O)cc2)c1	none | VLA-4 allo CP inactive
O=C(NCc1ccc(F)cc1)c1cccc2c1C(=O)c1ccc(N3CCC(Cc4ccccc4)CC3)cc1S2(=O)=O	none
Cc1cc(C)nc(SCc2ccc(Cl)cc2)n1	none
COc1cc(/C=C/C(=O)OCC(=O)Nc2cc(S(=O)(=O)N(C)C)ccc2Cl)ccc1O	none
CCn1nnnc1SCC(=O)Nc1sc(C)c(C)c1C#N	VLA-4 inh 94 | VLA-4 allo CP inactive
CCOc1ccc(-c2c[n+]3c(n2-c2ccccc2)CCCCC3)cc1	none
O=C(CSc1nnc(-c2ccccc2Cl)o1)Oc1ccc(Br)cc1	VLA-4 inh 91 | VLA-4 allo CP inactive
CC1Cc2ccccc2N1CC(=O)N(C)c1c(N)n(Cc2ccccc2)c(=O)[nH]c1=O (stereo not drawn)	none (no result: DSG3 Ab inh)
CCCc1nnc(NC(=O)CCC(=O)Nc2ccc(F)cc2)s1	none
Cc1ccc2[nH]c3c(N4CCN(Cc5ccccc5)CC4)ncnc3c2c1	none
CC(=O)c1cccc(NC(=O)c2cccc(NC(=O)c3ccco3)c2)c1	none
CN(CC(=O)Nc1ccc(Cl)c(C(F)(F)F)c1)Cc1cc(=O)n2ccsc2n1	none (no result: DSG3 Ab inh)
CCOc1ccc(CN2CCN(CC(O)Cn3c4ccccc4c4ccccc43)CC2)cc1 (stereo not drawn)	VLA-4 inh 51 | VLA-4 allo CP inactive
COC(=O)[C@]1(Cc2ccccc2)N[C@H](CN(C)C(=O)COc2ccccc2)[C@@H]2C(=O)N(C)C(=O)[C@@H]21	none (no result: GASC-1 inh)
CCOC(=O)N1CCC2(CC1)CC(=O)c1cc(O)ccc1O2	VLA-4 inh 109 | VLA-4 allo CP inactive
CSc1nc(N)nc2c1ncn2CC(=O)N[C@H](C)c1cccc2ccccc12	VLA-4 inh 54 | VLA-4 allo CP inactive
Nc1nc(-c2ccc([N+](=O)[O-])cc2)cc(=O)[nH]1	none (no result: PREPL inhibitor, GRK2 inh, GASC-1 inh, VLA-4 inh)
O=C1NC(Cc2ccccc2)c2nc3ccc(Br)cc3c(=O)n2-c2cc(Cl)ccc21 (stereo not drawn)	none (no result: DSG3 Ab inh)
COc1ccc2c(CC(=O)Nc3ccc(OC)c(S(=O)(=O)N4CCOCC4)c3)coc2c1	none
CCCC[C@@H]1C=C(C(=O)O)[C@H](c2ccc(CC)cc2)N1S(=O)(=O)c1ccc(C)cc1	none (no result: GASC-1 inh) | VLA-4 allo CP inactive
Cc1ccc(NC(=O)Nc2c(Cl)cccc2Cl)cn1	none | VLA-4 allo CP inactive
CCc1ccc([C@H]2C(C(=O)O)=C[C@@H](CC)N2S(=O)(=O)c2ccc(C)cc2)cc1	none (no result: GASC-1 inh) | VLA-4 allo CP inactive
CCCCC[C@@H]1C=C(C(=O)O)[C@H](c2ccc(OC)c(OC)c2)N1S(=O)(=O)c1ccc(C)cc1	none | VLA-4 allo CP inactive
CCC(=O)NNC(=O)Cc1c(C)n(C(=O)c2ccc(Cl)cc2)c2ccc(OC)cc12	none
Fc1ccc(NCc2ccccc2F)cc1Cl	VLA-4 inh 50 | VLA-4 allo CP inactive
Cc1ccc(S(=O)(=O)N(C)C)cc1NC(=O)COC(=O)COc1ccc2c(C)cc(=O)oc2c1	none
CCn1c(=N)n(CC(O)c2cccs2)c2ccccc21 (stereo not drawn)	none | VLA-4 allo CP inactive
CC1CC2C3CCC4=CC(=O)C=CC4(C)[C@@]3(Cl)C(O)CC2(C)C1(O)C(=O)CO (stereo partly drawn)	none | VLA-4 allo CP inactive
CCn1c(N2CCN(S(=O)(=O)c3ccccc3)CC2)nc2ccccc21	none
CCCSC1=NN2CCCC(=O)N=C2S1	VLA-4 inh 50 (no result: DSG3 Ab inh) | VLA-4 allo CP inactive
O=C(O)CCc1ccc(-c2ccc(F)cc2)n1CC(=O)O	none
CC(C)(C)[C@H]1C=C(C(=O)Nc2ccccc2)O[C@@H](OCCCCO)C1	none | VLA-4 allo CP inactive
CCCCC[C@@H]1C=C(C(=O)O)[C@H](c2ccc(F)cc2)N1S(=O)(=O)c1ccc(C)cc1	none | VLA-4 allo CP inactive
Cc1ccc(NC(=O)C2CCCN2C(=O)OCc2ccccc2)cc1F (stereo not drawn)	none
O=C(O)C[C@H]1c2cc(C(F)(F)F)ccc2S(=O)(=O)N1C1CCCC1	none
CCOc1ccc(/C=N/NC(=O)c2nnn(-c3nonc3N)c2CN(C)C2CCCCC2)cc1	none
COc1cc(/C=N/NC(=O)c2ccncc2)c([N+](=O)[O-])cc1OC	VLA-4 inh 57 | VLA-4 allo CP inactive
COC1OC2COC(c3ccccc3)OC2C(=O)C1NC(=O)c1ccccc1 (stereo not drawn)	none (no result: PREPL inhibitor, GRK2 inh, GASC-1 inh, VLA-4 inh)
C=C(C1=CCN(S(=O)(=O)C(C)(C)C)[C@@H]1CCO)c1ccccc1	none (no result: PREPL inhibitor, GRK2 inh, GASC-1 inh, VLA-4 inh)
COCCNC(=O)c1ccccc1NC(=O)COc1ccccc1	none | VLA-4 allo CP inactive
Cc1ccccc1OCC(=O)N/N=C1\CC(=O)CC(C)(C)C1	none (no result: DSG3 Ab inh)
CCCCC[C@@H]1C=C(C(=O)O)[C@H](c2ccc(CC)cc2)N1S(=O)(=O)c1ccc(C)cc1	none | VLA-4 allo CP inactive
COc1ccc(/C=C2\SC(=S)N(CCC(=O)N3CCCCC3)C2=O)cc1	none
N#C/C(=C/c1ccc(-c2ccccc2[N+](=O)[O-])o1)C(N)=O	none
CC(=O)Nc1ccc(NC(=O)C(C)OC(=O)c2ccc(C)s2)cc1 (stereo not drawn)	none
COc1cc(C2C(C#N)=C(N)Oc3c2ccc2ccccc32)ccc1OCC(=O)Nc1cccc(C)c1 (stereo not drawn)	none
Cc1ccc([N+](=O)[O-])cc1N(CC(=O)N1CCCCC1)S(C)(=O)=O	VLA-4 inh 53 | VLA-4 allo CP inactive
COc1ccc(CCNC(=O)c2ccc3nc(N4CCCCC4)sc3c2)cc1OC	none | VLA-4 allo CP inactive
O=C1c2c(O)cc(O)cc2O[C@H](c2ccc(O)cc2)[C@H]1O	VLA-4 inh 50 | VLA-4 allo CP inactive
CCCCC[C@@H]1C=C(C(=O)O)[C@H](c2ccc3c(c2)OCO3)N1S(=O)(=O)c1ccc(C)cc1	none (no result: GASC-1 inh) | VLA-4 allo CP inactive
Cc1nc([N+](=O)[O-])c(NCCO)n1Cc1ccccc1	VLA-4 inh 54 | VLA-4 allo CP inactive
CCO[C@H]1OC(C(=O)Nc2ccccc2)=C[C@@H](C)[C@@H]1CCCO	VLA-4 inh 91 | VLA-4 allo CP inactive
CCO[C@H]1OC(C(=O)N2CCN(Cc3ccccc3)CC2)=C[C@@H](C2CCCCC2)[C@@H]1CCCO	VLA-4 inh 53 | VLA-4 allo CP inactive
Nc1nc(SCC(=O)N2CCN(c3ccc(F)cc3)CC2)n[nH]1	none

High-throughput results as filed in PubChem.
